# Measurements reported in PubChem BioAssay.
# Active and inactive are the calls of the source.
# Assays:
# Albumin (Bos taurus) = Albumin (Bos taurus) (UniProt P02769); experiment: compounds binding labelled BSA control protein – biochemical, small-molecule microarray, Alexa647 label, 635/667 nm fluorescence, artefact control for SMM control protein annotation, profiling panel (AID 1118); details: BSA-A647 binding, fluorescence 635 nm, higher = more signal;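 note: score merges 667 nm emission intensity and signal-to-noise per printed compound spot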
# [1] = probe aXIP binding to arrayed compounds – biochemical, NeuroSMM set, 635/667 nm fluorescence, primary screen (AID 1119); details: small-molecule microarray, higher = more signal, called active from +8 up or from −8 down;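 note: probe is the protein aXip251-270 applied at 1 µg/mL to compound-printed slides; binding of probe to printed compounds measured as 667 nm fluorescence plus signal to noise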
# [2] = probe aNOTCH3 binding on compound microarray – biochemical, small-molecule microarray, 635/667 nm fluorescence, primary screen (AID 1120); details: higher = more signal;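 note: probe is a biotin-tagged antibody raised against NOTCH3 rather than NOTCH3 protein; score merges spot fluorescence near 667 nm with spot signal to noise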
# [3] = probe aNOTCH2 binding on compound microarray – biochemical, small-molecule microarray, 635/667 nm fluorescence, primary screen (AID 1121); details: higher = more signal;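 note: score merges feature fluorescence read at 667 nm with its signal to noise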
# [4] = target: Carbonic anhydrase 2 (Homo sapiens) (UniProt P00918); experiment: compounds binding carbonic anhydrase 2 – biochemical, small-molecule microarray, Alexa647-labelled CAII, profiling panel (AID 1122); details: CAII-A647 binding fluorescence, higher = more signal
# [5] = COS7 lysate on small-molecule microarray, probe aHis, 635 nm (AID 1123); details: COS7 cell lysate, fluorescence, higher = more signal;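 note: z-score combines 667nm fluorescence intensity with signal-to-noise per printed compound spot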
# [6] = probe aLAP1 signal on lysate-treated microarray – cell lysate, small-molecule microarray, COS7 lysate, primary screen (AID 1124); details: probe aLAP1, fluorescence, higher = more signal;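 note: lysate comes from COS7 cells expressing LAP1 and is applied at 0.3 µg/mL; score merges spot fluorescence near 667 nm with signal-to-noise over triplicate slides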
# Sam68 (KHDRBS1) = experiment: compounds binding KHDRBS1 protein – biochemical, small-molecule microarray, 635 nm fluorescence, primary screen (AID 1125); details: higher = more signal;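 note: score merges 667 nm channel intensity with signal to noise over triplicate slides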
# [7] = tested on: Chordin-like protein 2 (CHRDL2); experiment: compounds binding chordin-like 2 – biochemical, small-molecule microarray, 635 nm fluorescence, primary screen (AID 1126); details: fluorescence 635 nm, higher = more signal;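 note: printed compound slides probed with Chrdl2 protein at 4 µg/mL for 1 h at 4 C; score merges 667 nm emission intensity with signal to noise over three replicate slides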
# [8] = target: Concanavalin-A (Canavalia ensiformis) (UniProt P02866); experiment: compounds binding concanavalin A lectin – biochemical, small-molecule microarray, Alexa647 label, 635 nm, artefact control for SMM control protein annotation, primary screen (AID 1127); details: ConA-A647 binding fluorescence, higher = more signal;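 note: z combines 667 nm emission intensity with signal-to-noise across three replicate slides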
# Sequence of Concanavalin-A (Canavalia ensiformis) (P02866 whole entry, looked up): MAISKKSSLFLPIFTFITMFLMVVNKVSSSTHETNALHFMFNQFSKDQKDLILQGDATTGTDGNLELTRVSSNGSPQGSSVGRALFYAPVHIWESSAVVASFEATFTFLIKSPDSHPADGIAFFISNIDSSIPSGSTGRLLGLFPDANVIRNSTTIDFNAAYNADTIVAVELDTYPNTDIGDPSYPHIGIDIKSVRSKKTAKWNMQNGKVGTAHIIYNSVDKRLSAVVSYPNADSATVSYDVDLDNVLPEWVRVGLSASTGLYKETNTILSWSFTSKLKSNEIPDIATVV
# Sequence of Albumin (Bos taurus) (P02769 whole entry, looked up): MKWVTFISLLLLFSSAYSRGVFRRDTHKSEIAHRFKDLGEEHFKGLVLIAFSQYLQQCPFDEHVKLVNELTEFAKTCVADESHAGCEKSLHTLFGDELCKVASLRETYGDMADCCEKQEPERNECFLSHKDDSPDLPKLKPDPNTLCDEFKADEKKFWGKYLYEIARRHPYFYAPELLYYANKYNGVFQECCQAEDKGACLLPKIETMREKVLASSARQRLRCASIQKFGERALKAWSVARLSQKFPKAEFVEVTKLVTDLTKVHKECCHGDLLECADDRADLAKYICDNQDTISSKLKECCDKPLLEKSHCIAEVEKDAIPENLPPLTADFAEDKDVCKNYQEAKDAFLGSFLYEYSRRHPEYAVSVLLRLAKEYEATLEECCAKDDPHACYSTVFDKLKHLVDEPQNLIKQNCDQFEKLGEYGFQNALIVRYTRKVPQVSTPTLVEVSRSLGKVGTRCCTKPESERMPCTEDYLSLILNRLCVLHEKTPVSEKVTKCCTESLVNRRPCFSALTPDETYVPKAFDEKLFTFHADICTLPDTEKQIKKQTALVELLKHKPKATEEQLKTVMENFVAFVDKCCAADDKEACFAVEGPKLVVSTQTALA
SMILES,composite z-score (Albumin (Bos taurus)),composite Z-score [1],composite z-score [2],composite z-score [3],composite z-score [4],composite z-score [5],composite z-score [6],composite z-score (Sam68 (KHDRBS1)),composite z-score [7],composite z-score [8]
O=C(O)[C@]1(Cc2ccccc2)N=C(c2ccc(OCCCO)cc2)O[C@@H]1c1ccccc1,0.424,-0.191 (inactive),-0.122,-0.14,0.837,0.689,-0.278,-1.24,-1.65,0.0277
COCCCNC(=O)[C@]1(Cc2ccccc2N=[N+]=[N-])N=C(c2ccc(OCCCO)cc2)O[C@@H]1c1ccccc1N=[N+]=[N-],0.99,0.0401 (inactive),0.0348,-0.0372,0.666,2.33,-0.0886,1.3,-0.502,1.09
C=CCOC(=O)[C@@H]1[C@H]2C(=O)O[C@H](c3ccccc3)[C@H](c3ccccc3)N2[C@H](c2ccc(OCCOC(=O)[C@H]3C[C@H]4C(=O)N[C@@H](CC(C)C)C(=O)N4[C@H]3c3ccc(O)cc3)cc2)[C@@]12C(=O)Nc1ccc(I)cc12,-1.13,0.761 (inactive),0.154,-0.153,0.609,2.3,0.103,1.31,0.959,1.22
NC(=O)NCC#Cc1ccc2c(c1)[C@]1(C(=O)N2)[C@H](C(=O)Nc2nc3ccccc3s2)[C@H]2C(=O)O[C@H](c3ccccc3)[C@H](c3ccccc3)N2[C@@H]1c1ccc(O)cc1,-0.0229,0.157 (inactive),0.114,0.103,0.0856,-0.482,0.274,0.846,0.402,1.07
CCCN1C(=O)[C@]2(Cc3ccccc3)N=C(c3ccc(OCCCO)cc3)O[C@@H]2c2ccccc21,0.727,-0.659 (inactive),-0.0345,-0.142,0.537,1.86,0.335,1.28,0.777,1.14
CCOC(=O)C[C@H]1[C@H](OC(=O)Cc2ccc3c(c2)OCO3)[C@@H](NC(=O)C2CCCCC2)c2cc(OCCCO)ccc2N1C(=O)c1ccc2ccccc2n1,0.245,-0.608 (inactive),0.0418,0.358,0.312,0.746,0.15,1.08,1.21,0.662
O=C1O[C@@H](c2ccccc2)[C@@H](c2ccccc2)N2[C@@H](c3ccccc3OCCO)[C@]3(C(=O)Nc4ccccc43)[C@@H](C(=O)NC[C@H](O)c3ccccc3)[C@H]12,0.641,-0.0662 (inactive),-0.213,-0.14,0.586,1.32,0.487,0.9,-1.15,0.196
CCOC(=O)C[C@H]1[C@H](OC(=O)c2ccc(-c3ccccc3)cc2)[C@@H](NC(=O)c2ccc3ccccc3c2)c2cc(OCCCO)ccc2N1C(=O)c1ccc2ccccc2n1,0.587,0.152 (inactive),0.178,0.0278,0.137,1.06,-0.0403,1.04,-0.0835,0.954
Cc1c(NC(=O)/C(C#N)=C/C=C/c2ccccc2[N+](=O)[O-])c(=O)n(-c2ccccc2)n1C,0.974,-0.148 (inactive),-0.0903,-0.0234,0.643,1.11,1.04,0.708,0.704,0.761
C[C@@H]1ON(c2ccc(C(=O)OC(C)(C)C)cc2)[C@H](c2ccc(Br)cc2)[C@H]1C(=O)N1C(=O)OC[C@H]1Cc1ccccc1,0.778,-0.359 (inactive),0.0773,-0.0984,0.235,1.86,0.0865,1.28,0.491,1.08
Cc1ccc(C(C)CC(O)C2C=CC3C(=O)N(c4ccccc4)C(=O)C3N2Nc2ccc(C(C)C)cc2)o1 (stereo not given),0.935,-0.263 (inactive),0.126,0.299,0.541,1.33,0.835,1.28,-0.527,1.15
CC(C)N1CC=CC23O[C@@H]4C=CCCOC(=O)C4[C@H]2C(=O)N(CCO)[C@@H]3C1=O (stereo not given in full),0.0894,-0.455 (inactive),-0.305,-0.125,0.763,-0.548,0.199,-0.354,-0.414,0.172
CN(C)C(=O)[C@@]1(Cc2ccccc2N=[N+]=[N-])COC(c2ccc(OCCCO)cc2)=N1,0.623,1.69 (inactive),0.12,-0.268,0.71,1.89,0.0648,0.905,0.118,1.12
COC(=O)[C@@]1(Cc2ccc(OC)cc2)[C@H]2c3cc(C(=O)N(C)C)n(CCc4c[nH]c5ccc(O)cc45)c3C[C@H]2CN1C(=O)c1ccccc1,0.932,0.258 (inactive),0.403,0.357,0.745,2.88,1.27,1.34,0.121,1.17
COc1ccc([Si](C)(C)[C@H]2[C@H](CCn3cc([C@H](O)c4ccccc4)nn3)O[C@@]3(C(=O)N(Cc4cccc(N5C(=O)c6cccc7cccc5c67)c4)c4ccccc43)[C@@H]2C)cc1,0.145,0.674 (inactive),-0.185,-0.159,0.339,0.501,-0.0631,0.258,-1.54,-0.24
C=C(CCCC)C(=O)CC[C@@H](OC(=O)c1cccnc1)c1ccccc1OCCO,-0.326,0.589 (inactive),0.1,-0.0804,0.406,-0.256,0.377,0.44,0.515,-1.51
CC(C)(C)N1CC=CC23O[C@@H]4C=CCOC(=O)[C@@H]4[C@H]2C(=O)N(CCCO)[C@@H]3C1=O (stereo not given in full),-1.37,0.701 (inactive),-0.478,-0.179,0.917,0.216,-0.343,-1.01,-1.64,-1.62
COc1cc(CO)cc(I)c1O[C@H]1C=C(C(=O)NCCO)C[C@@H](N(CC2CCCCC2)C(=O)c2ccc(C(F)(F)F)cc2)[C@@H]1O,0.388,0.527 (inactive),-0.0921,-0.147,0.055,0.461,0.621,1.27,0.398,0.352
C=C(COC)/C(=C/C[C@@H](OC(=O)c1ccncc1)c1ccc(OCCO)cc1)c1cnc2ccccc2c1,0.646,-0.41 (inactive),0.321,-0.0804,0.854,0.514,0.39,1.31,1.53,1.15
COC(=O)[C@@]1(Cc2ccc(OC)cc2)[C@H]2c3cc(C(=O)N4CCCC4)n(CCc4cc5ccccc5[nH]4)c3C[C@H]2CN1C(=O)c1ccccc1,1.01,1.33 (inactive),0.353,0.213,0.587,3.04,0.816,1.31,-0.65,1.13
O=C1C[C@@](C(=O)NCC(F)(F)F)(c2ccc([N+](=O)[O-])cc2)[C@@H](c2ccc(CO)cc2)N1C1CCCCC1,0.52,0.391 (inactive),0.0488,0.0257,0.685,3.17,1.21,1.29,0.489,1.15
CC[C@H]1C2=C3C(CC[C@H]4C(OCc5ccc(F)cc5C(F)(F)F)OC[C@](C)([C@@H]34)N(C(=O)OC(C)(C)C)C2)C2COC(=O)OCC21 (stereo not given in full),0.911,0.572 (inactive),0.367,0.0755,0.578,2.62,0.494,1.32,-1.64,0.994
C=C(C(=O)CC[C@H](OC(=O)c1cccnc1)c1cccc(OCCO)c1)C(C)C,-0.849,0.587 (inactive),-0.0971,-0.161,0.0143,0.0609,-0.0536,0.481,-0.507,-0.0842
COCCOC(=O)N1C(=O)[C@@]2(c3cc(C#CC4(O)CCCCCC4)ccc31)[C@H](C(=O)N1CCCCCCC1)[C@H]1C(=O)O[C@H](c3ccccc3)[C@H](c3ccccc3)N1[C@@H]2c1ccc(OCCO)cc1,0.513,3.82 (inactive),1.73,0.819,0.705,3.34,1.35,1.29,1.52,1.14
CO[C@H]1O[C@H](CO)[C@@H](OC(=O)Nc2ccc(C(F)(F)F)cc2)[C@H](OC(=O)Nc2ccc3c(c2)OCO3)[C@H]1OC(=O)Nc1ccc2c(c1)OCO2,0.72,1.42 (inactive),0.169,0.0062,0.767,2.67,0.59,1.3,-0.146,1.14
COc1ccccc1CN1C(=O)c2ccccc2[C@](Cc2ccccc2I)(C(=O)NC(C)C)[C@@H]1c1ccc(CO)cc1,0.894,0.338 (inactive),0.101,-0.123,0.131,2.39,0.226,1.3,0.286,1.16
CCOC(=O)C[C@H]1[C@H](OC(=O)c2ccc(-c3ccccc3)cc2)[C@@H](NC(=O)c2ccc3ccccc3n2)c2cc(OCCCO)ccc2N1C(=O)c1ccccc1,0.58,-0.202 (inactive),0.0916,-0.0613,0.14,0.554,0.0488,1.25,0.423,1.04
CO[C@H]1O[C@H](CO)[C@@H](OC(=O)Nc2ccc(Oc3ccccc3)cc2)[C@H](OC(=O)Nc2ccccc2-c2ccccc2)[C@@H]1OC(=O)Nc1ccccc1-c1ccccc1,0.814,-0.098 (inactive),0.182,0.247,0.482,2.31,1.09,1.32,-0.139,1.14
